Measurements taken from PubChem BioAssay (Tox21).
The source made the active and inactive calls. Calls follow the shape of the dose curve; as a rule, active = well fitted curve in the direction sought with a large enough effect in the repeat runs; inconclusive = weak or mixed curves; inactive = flat fitted curve, though single readings scatter.

Assay: qHTS assay to test for compound auto fluorescence at 535 nm (green) in HEK293 cell free culture (AID 720682)
Conditions: cell-free medium, green autofluorescence 485/535 nm, active compounds read high; series mostly up to 91.3 µM; activity change: at the top concentration
From the text: U.S. Tox21 Program National Center for Advancing Translational Sciences [NCATS] NIH Chemical Genomics Center [NCGC] U.S. Environmental Protection Agency [EPA] National Institutes of Environmental Health Sciences [NIEHS] National Toxicology Program [NTP] U.S. Food and Drug Administration [FDA] Tox21 Assay Overview: Compound auto fluorescence often interferes with screening of the compound library against various biological targets and signaling pathways. Some of these compounds may have fluorophoric properties. Such properties may interfere with the assay outputs resulting in false positives and/or negatives. To decrease such complications and ensure the compound activities are relevant in terms of biological response, the Tox21 10K compound library was screened for auto fluorescence. From the fluorophores used as reporter signals in our screening assays, the auto fluorescence equivalencies of compounds against three fluorophores have been evaluated: Triamterene, Fluorescein and Rose Bengal sodium for blue, green and red fluorescence, respectively. The fluorescence intensities were measured using Excitation/Emission wavelengths at 405/460nm, 485/535nm and 540/590nm for blue, green and red labels, respectively. This assay includes the green fluorescence data.
Tox21 Assay Protocol Summary: 5 uL of culture medium (DMEM containing 10% FBS) per well was dispensed into black wall/clear bottom 1536-well plates using a Multidrop Combi Dispenser (ThermoFisher Scientific, Waltham, MA). After 23 nL compound or DMSO vehicle was transferred into assay plate by a pintool work station (Kalypsys, San Diego, CA), fluorescence intensities in the assay plates were measured by an Envision (PerkinElmer, Shelton, CT) plate reader using three labels for measuring blue, green and red fluorescence at […] 460, 535 and 590nm respectively.
% is scaled to controls: 0 for no effect and ±100 for the full control effect.

| SMILES | outcome | activity change |
| --- | --- | --- |
| CCCCCCC=O | inactive | – |
| CC(=O)OCc1ccccc1 | inactive | – |
| CC1(C)OC[C@@H]2O[C@@]3(C(=O)O)OC(C)(C)O[C@H]3[C@@H]2O1 | inactive | – |
| CC(=O)OC1CC(C)OC(C)O1 (stereo not given) | inactive | – |
| CCc1ccccc1CC | inactive | – |
| CCOCCOCCOCCO | inactive | – |
| C[C@]12CC[C@@H]3c4ccc(O)cc4CC[C@H]3[C@@H]1C[C@@H](O)[C@@H]2O | inactive | – |
| CC(C)(C)c1cc(Cc2cc(C(C)(C)C)c(O)c(C(C)(C)C)c2)cc(C(C)(C)C)c1O | inactive | – |
| CCOC(=O)n1ccn(C)c1=S | inactive | – |
| Cc1ccc2ncccc2c1 | inactive | – |
| C=CC[N+](C)(C)CC=C | inactive | – |
| CC(=O)CC(C)(C)O | inactive | – |
| O=C(O)c1ccc(C(=O)O)c(C(=O)O)c1 | inactive | – |
| O=C1C(c2[nH]c3ccccc3c2O)=Nc2ccccc21 | inactive | – |
| Cc1ccc(S(=O)(=O)N=C=O)cc1 | inactive | – |
| Cc1ccc(C(C)C)c(O)c1 | inactive | – |
| CCCCCCCCCCCCCCCC(=O)OC(C)C | inactive | – |
| C=C(C)[C@H]1CC=C(C)C(=O)C1 | inactive | – |
| CCCCC(C=O)CC (stereo not given) | inactive | – |
| C=CCCCCCCCCC(=O)O | inactive | – |

| SMILES | outcome | activity change |
| --- | --- | --- |
| COc1ccc(CCC(C)=O)cc1 | – | -0.0503% (inactive) |
| O=C(O)Cn1c(=O)n(Cc2ccc(Br)cc2F)c(=O)c2ccc(Cl)cc21 | – | 0.118% (inactive) |
| C=C(C)CNCC | inactive | – |
| CC(=O)Oc1ccc(C)cc1 | inactive | – |
| NCCN1CCNCC1 | inactive | – |
| CCCOC(=O)c1ccccc1 | inactive | – |
| Nc1nc(N)nc(-c2ccccc2)n1 | inactive | – |
| COC(=O)c1cccnc1 | inactive | – |
| COCCCN | inactive | – |
| CCO[Si](CCC#N)(OCC)OCC | inactive | – |
| CCCCOC(=O)c1ccc(N)cc1 | inactive | – |
| CC(=O)OCc1ccco1 | inactive | – |
| CCCCCCO | inactive | – |
| C=Cc1ccc(C)cc1 | inactive | – |
| NC(=S)NNC(N)=S | inactive | – |
| O=C1CCCC1 | inactive | – |
| C=CCc1ccc(OC)c(OC)c1 | inactive | – |
| CN(C)c1ccc(Cc2ccc(N(C)C)cc2)cc1 | inactive | – |
| CCCCCCCC=O | inactive | – |
| CCNc1cccc(C)c1 | inactive | – |
